# Experimental data: PubChem BioAssay AID1259418 (Broad Institute, 2018)
# Out of some 3,400 compounds screened, about 840 (25%) were called active. Roughly 11% stayed inconclusive and do not appear here. A selection follows. Results with a measured potency or affinity are listed apart. A number with no mark means an inactive call.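 The calls were made as follows: active = fitted half-maximal concentration of signal decrease at or below twice the sample's top tested concentration; inconclusive = flat curve between -70 and -30 percent, or poor fit; inactive = flat within 30 percent, signal rise, or potency above limit.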
# Assay: T. gondii growth inhibition with IFN-gamma, dose response, cell-based, ME49Luc, HeLa, luciferase, 72 h (AID 1259418)
# Settings: T. gondii ME49Luc in IFN-y HeLa, active compounds read low, -100% = high-dose IFN-γ control wells; at 19.5 µM unless noted
row,Structure (SMILES),max activity
1,O=C(Cc1ccc(Cl)cc1)Nc1ccc(-c2nc(-c3ccccc3)co2)cc1,17.2% [at 2.6 µM]
2,CCOC(=O)C(=O)Nc1ccc(-c2nc(-c3ccc(C)cc3C)co2)cc1,44.4%
3,CC(C)c1ccc(C(=O)N=C(N)N)cc1S(C)(=O)=O,11.6%
4,CCOc1ccc(-c2nc3c(s2)CN(S(=O)(=O)c2cccc(C)c2)CC3)cc1,29%
5,COc1ccc(-c2nc3c(s2)CN(S(=O)(=O)c2cccc(F)c2)CC3)cc1,9.88%
6,CCS(=O)(=O)N1CC(=O)N2[C@H](CO)[C@@H](c3ccc(-c4cccc(F)c4)cc3)[C@@H]2C1,-8.63%
7,Cc1ccsc1C(=O)N1CCc2nc(-c3cnn(C)c3)nc(NC(C)C)c2C1,-26.1% [at 0.16 µM]
8,Cc1ccc(-c2coc(-c3ccc(NC(=O)Nc4ccccc4C)cc3)n2)c(C)c1,21.8% [at 10 µM]
9,Cc1ccc(OCC(=O)Nc2ccc(-c3nc(-c4ccc(C)cc4)co3)cc2)cc1,20.2%
10,COc1ccccc1-c1nc(Cn2c(=O)c3c(C)cc(C)nc3n(-c3ccccc3)c2=O)c(C)o1,9.28% [at 2.6 µM]
11,Cc1ccc2c(c1C)-n1cccc1C1(CCN(C(=O)COc3ccc(Cl)cc3)CC1)N2,-7.41% [at 1.35 µM]
12,O=C(CCC1Nc2c3ccccc3nc(=S)n2C1=O)NCc1cccs1 (stereo unspecified),14.7% [at 5 µM]
13,Cc1nc(OCC(=O)Nc2ccccc2C)c2ccccc2n1,19.6% [at 0.68 µM]
14,COc1ccc(C[C@H]2CN(C(=O)c3ccnn3C)CC[C@H]2OC)cc1,30.4%
15,CO[C@@H]1CCN(c2ncccn2)C[C@@H]1Cc1cccc(C)c1,9.87%
16,O=S(=O)(c1cccc(C(F)(F)F)c1)N1CCC(N2CCOCC2)CC1,20.6% [at 0.16 µM]
17,CN(C)C(=O)CN1CCOCC2(CCN(CC3CCOC3)CC2)C1 (stereo unspecified),23.8%
18,Cc1ccc(C)c(-c2coc(-c3ccc(NC(=O)NC4CCCC4)cc3)n2)c1,6.74%
19,Cc1ccc2c(c1C)-n1cccc1C1(CCN(C(=O)CC3CCCCC3)CC1)N2,-13.7% [at 0.16 µM]
20,CCC(CC)C(=O)N1CCC2(CC1)Nc1ccc(C)c(C)c1-n1cccc12,-6.76% [at 0.35 µM]
21,CCOc1ccc(S(=O)(=O)N2CCC[C@@H]2C(=O)NCCc2csc(C)n2)cc1,-13.1%
